Experiments:
Conditions in all cases: concentration: 1 μM, replicates: in singlicate; n = 1
[1] = test system: PIM1
[2] = test system: PIM2
[3] = test system: PIM3
[4] = test system: PIP5K1A
[5] = test system: PIP5K1C
[6] = test system: PIP5K2B
[7] = test system: T1, PIP5K2C
T1 construct: gene PIP4K2C

[8] = test system: T2, PKAC-alpha
T2 construct: gene PRKACA

[9] = test system: T3, PKAC-beta
T3 construct: gene PRKACB

[10] = test system: PKMYT1
[11] = test system: PKN1
[12] = test system: PKN2
[13] = test system: PLK1
[14] = test system: PLK2
[15] = test system: PLK3
[16] = test system: PLK4
[17] = test system: PRKCD
[18] = test system: PRKCE
[19] = test system: PRKCH
[20] = test system: PRKCI
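Note: KINOMEscan kinase panel screen.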

SMILES: Cc1c(Cn2ccn3c(=O)cc(N4CCOCC4)nc23)cccc1C(F)(F)F [GSK2289044]
- %Inh [1]: 0%
- %Inh [2]: 0%
- %Inh [3]: 4%
- %Inh [4]: 0%
- %Inh [5]: 10%
- %Inh [6]: 15%
- %Inh [7]: 0%
- %Inh [8]: 11%
- %Inh [9]: 0%
- %Inh [10]: 0%
- %Inh [11]: 20%
- %Inh [12]: 5%
- %Inh [13]: 0%
- %Inh [14]: 0%
- %Inh [15]: 0%
- %Inh [16]: 0%
- %Inh [17]: 0%
- %Inh [18]: 0%
- %Inh [19]: 8%
- %Inh [20]: 0%

SMILES: Cc1cccc(-c2cc(Nc3ccncc3)c3ccccc3n2)n1 [GSK223675]
- %Inh [1]: 23%
- %Inh [2]: 0%
- %Inh [3]: 19%
- %Inh [4]: 0%
- %Inh [5]: 25%
- %Inh [6]: 4%
- %Inh [7]: 8%
- %Inh [8]: 0%
- %Inh [9]: 0%
- %Inh [10]: 0%
- %Inh [11]: 46%
- %Inh [12]: 0%
- %Inh [13]: 1%
- %Inh [14]: 0%
- %Inh [15]: 0%
- %Inh [16]: 2%
- %Inh [17]: 0%
- %Inh [18]: 0%
- %Inh [19]: 0%
- %Inh [20]: 17%

SMILES: COc1cccc(NC(=O)NC2CCN(c3ccnc(Nc4ccc(F)cc4)n3)C2)c1 (centres unmarked) [GSK1379721]
- %Inh [1]: 9%
- %Inh [2]: 0%
- %Inh [3]: 0%
- %Inh [4]: 38%
- %Inh [5]: 59%
- %Inh [6]: 0%
- %Inh [7]: 0%
- %Inh [8]: 0%
- %Inh [9]: 0%
- %Inh [10]: 0%
- %Inh [11]: 8%
- %Inh [12]: 0%
- %Inh [13]: 7%
- %Inh [14]: 0%
- %Inh [15]: 7%
- %Inh [16]: 3%
- %Inh [17]: 0%
- %Inh [18]: 14%
- %Inh [19]: 0%
- %Inh [20]: 4%

SMILES: CCn1c(-c2cccnc2O)nc2cnccc21 [SB-736715]
- %Inh [1]: 0%
- %Inh [2]: 0%
- %Inh [3]: 0%
- %Inh [4]: 0%
- %Inh [5]: 0%
- %Inh [6]: 0%
- %Inh [7]: 19%
- %Inh [8]: 4%
- %Inh [9]: 0%
- %Inh [10]: 0%
- %Inh [11]: 0%
- %Inh [12]: 0%
- %Inh [13]: 0%
- %Inh [14]: 0%
- %Inh [15]: 0%
- %Inh [16]: 0%
- %Inh [17]: 2%
- %Inh [18]: 3%
- %Inh [19]: 0%
- %Inh [20]: 0%

SMILES: CN(C)CCN(C)C(=O)c1cc(-c2ccncc2)c(-c2ccc(Cl)c(O)c2)o1.Cl.Cl [SB-710397]
- %Inh [1]: 0%
- %Inh [2]: 0%
- %Inh [3]: 0%
- %Inh [4]: 1%
- %Inh [5]: 67%
- %Inh [6]: 8%
- %Inh [7]: 42%
- %Inh [8]: 9%
- %Inh [9]: 0%
- %Inh [10]: 0%
- %Inh [11]: 17%
- %Inh [12]: 0%
- %Inh [13]: 8%
- %Inh [14]: 0%
- %Inh [15]: 0%
- %Inh [16]: 0%
- %Inh [17]: 0%
- %Inh [18]: 47%
- %Inh [19]: 22%
- %Inh [20]: 33%

SMILES: Fc1cc(Cl)ccc1Nc1ccnc2cc(I)ccc12 [GW551191]
- %Inh [1]: 22%
- %Inh [2]: 0%
- %Inh [3]: 6%
- %Inh [4]: 0%
- %Inh [5]: 30%
- %Inh [6]: 0%
- %Inh [7]: 10%
- %Inh [8]: 0%
- %Inh [9]: 0%
- %Inh [10]: 1%
- %Inh [11]: 17%
- %Inh [12]: 0%
- %Inh [13]: 0%
- %Inh [14]: 0%
- %Inh [15]: 0%
- %Inh [16]: 1%
- %Inh [17]: 0%
- %Inh [18]: 10%
- %Inh [19]: 2%
- %Inh [20]: 16%

SMILES: O=C(Nc1ccccc1)Nc1cccc(Oc2ccc3nccn3n2)c1
- %Inh [1]: 0%
- %Inh [2]: 2%
- %Inh [3]: 0%
- %Inh [4]: 9%
- %Inh [5]: 49%
- %Inh [6]: 15%
- %Inh [7]: 48%
- %Inh [8]: 48%
- %Inh [9]: 70%
- %Inh [10]: 0%
- %Inh [11]: 0%
- %Inh [12]: 0%
- %Inh [13]: 33%
- %Inh [14]: 0%
- %Inh [15]: 0%
- %Inh [16]: 0%
- %Inh [17]: 16%
- %Inh [18]: 0%
- %Inh [19]: 0%
- %Inh [20]: 21%

Source: paper PMC5540273 (PLoS ONE, 2017)
